HT1080NT lethal: qHTS for induction of synthetic lethality in tumor cells producing 2HG: qHTS for the HT-1080-NT fibrosarcoma cell line; 360,000 compounds, 1.6% hits; HT-1080-NT fibrosarcoma viability, CellTiter-Glo ATP luminescence, 48 h; Potency, µM (top dose mostly 46.1 µM), inactives show at the top dose activity, negative = less viability, usual class: cytotoxic;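 also: NT is the 2HG producing partner of a matched IDH1 knockdown line; potency is read from the fitted curve at half-maximal effect; 0% = DMSO-treated cells and -100% = media-only wells without cells; nearly all actives have a fitted effect of over 55% in size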
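HT-1080-NT; 750 cells/well; 5% FBS RPMI; 48 h compound, 37 degrees C; CellTiter-Glo luminescence; curve fitting and curve-class assignment.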
HT1080 IDH1KD tx: qHTS for induction of synthetic lethality in tumor cells producing 2HG: qHTS for the HT-1080-IDH1KD cell line; HT-1080 IDH1 knockdown viability, ATP luminescence, 48 h; Potency, µM (top dose mostly 46.1 µM), for the others: top-dose activity, negative = toxicity, most hits filed as cytotoxic; 360,000 compounds, 2% hits; AID 686971, 2013;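 also: potency is read from the fitted curve at half-maximal effect; 0% = DMSO wells and -100% = cell-free medium wells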
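HT-1080-IDH1KD cells (IDH1 knocked down), 750/well in RPMI with 5% FBS, treated with compound 48 h at 37 degrees C. Viability by CellTiter-Glo luminescence, normalised to DMSO and no-cell wells; concentration-response curves classed.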
DT40 TDP1 CPT: qHTS for Inhibitors of human tyrosyl-DNA phosphodiesterase 1 (TDP1): qHTS in cells in presence of CPT; 420,000 compounds, 12% hits; Potency, µM (highest dose often 46.2 µM), for inactives: at the top dose activity change, negative = growth inhibition, actives largely listed as inhibitors; chicken DT40 Tdp1-/-;hTDP1 cells + 20 nM CPT, ATP luminescence, 48 h; also: potency is read from the fitted curve at half-maximal effect; nearly all actives have a fitted effect of over 55% in size
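Cell growth measured by CellTiter-Glo luminescence after a minimum 48 h, 37 C compound exposure with 20 nM CPT in Tdp1-knockout DT40 cells stably expressing hTDP1, seeded 400/well; qHTS titration format.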
IL-1B inflam inh: qHTS for Inhibitors of Inflammasome Signaling: IL-1-beta AlphaLISA Primary Screen. THP-1 LPS/ATP IL-1B secretion, AlphaLISA, 16 h; hits give low values. activity change, % at 57.5 µM. 360,000 compounds, 4.7% hits; in the data active = activity change below about -50%; inconclusive = mostly about -30% to -49%
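Secreted IL-1B measured by AlphaLISA bead assay after 16 h compound exposure of THP-1 cells; compounds (final up to 57.5 uM) added 1 h before LPS (250 ng/mL) and ATP (1.25 mM) stimulation; lower signal means less secretion.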
DT40 TDP1 no CPT: qHTS for Inhibitors of human tyrosyl-DNA phosphodiesterase 1 (TDP1): qHTS in cells in absence of CPT; Potency, µM (highest dose often 46.2 µM), inactives show at the top dose activity change, negative = growth inhibition, most hits filed as inhibitors; DT40 Tdp1-/- hTDP1 cells, no CPT, ATP luminescence, 48 h; 420,000 compounds, 15% hits; AID 686978, 2013; also: potency is read from the fitted curve at half-maximal effect; nearly all actives have a fitted effect of over 55% in size
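Stably hTDP1-transfected Tdp1-null chicken DT40 cells were treated with library compounds minus camptothecin and grown for at least 48 hr at 37 °C, after which cellular ATP was quantified by luminescence.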
ELG1 repair inh: qHTS screen for small molecules that inhibit ELG1-dependent DNA repair in human embryonic kidney (HEK293T) cells expressing luciferase-tagged ELG1; HEK293T ELG1-luciferase reporter, luminescence, 16 h; DNA damage induced by 5-fluorouridine; Potency, µM (titrated, usually from 46.1 µM), for the others: at the top dose activity change, negative = inhibition, hits mostly inhibitors; 330,000 compounds, 2.3% hits; AID 504467, 2011; also: potency is read from the fitted curve at half-maximal effect; nearly all actives have a fitted effect of over 55% in size
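Reporter activity after DNA damage by 5-fluorouridine is monitored. Compound-treated cells incubate 16 hr at 37 °C, then ONE-Glo is added for 30 min before luminescence reading.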
The depositor's hits bear a star; ? = inconclusive; . = not tested or not shown; [ ] = remark or other dose. Shown are actives, neighbours in structure and some others; about 19% of the full set was active somewhere. Unless noted, calls follow the shape of the dose curve; as a rule, active = well fitted curve in the direction sought with a large enough effect; inconclusive = small, poorly fitted or top-dose-only effect, or another doubt; inactive = no such curve, though single readings can be large; an effect the other way counts as inactive or inconclusive. Unless noted, % is scaled to controls: 0 for no effect and ±100 for the full control effect.

SMILES	HT1080NT lethal	HT1080 IDH1KD tx	DT40 TDP1 CPT	IL-1B inflam inh	DT40 TDP1 no CPT	ELG1 repair inh
COc1ccccc1-c1cn(CC[C@@H]2CC[C@H](NC(=O)C3CCC3)[C@@H](CO)O2)nn1	-4.0%	11.8%	-12.4%	24.7	-3.9%	.
COC(=O)C1(C(=O)OC)c2ccccc2N(S(=O)(=O)c2ccc(C)cc2)C1CC(=O)c1ccccc1 (configuration not stated)	5.2%	8.8%	?	27.7	?	.
CC(CC(=O)Nc1ccc2c(c1)c(=O)n(C)n2Cc1ccc(F)cc1)C(F)(F)F (configuration not stated)	4.1%	0.0%	?	-2.2	?	.
CSc1ccc(CN2C(=O)C(F)(F)Oc3c(C(C)=O)cccc32)cc1	-1.4%	-1.1%	18.4µM*	-7.1	16.4µM*	.
CC(=O)Nc1cc(C(=O)N2CCCC(C)C2)cc2ncn(CCc3ccccn3)c12 (configuration not stated)	.	.	3.6%[9.04 µM]	.	-19.0%	.
CCOC(=O)[C@H]1[C@H]2COc3ccc(Br)cc3[C@H]2N2C(=O)CN(Cc3ccc(C)cc3)C(=O)[C@@]12C	-1.3%	-8.8%	?	-58.8*	?	.
Cc1ccc2c(=O)c(C(=O)c3ccc(F)cc3)cn(CC(=O)Nc3ccc4c(c3)OCCO4)c2n1	.	.	-25.5%	.	-20.1%	.
COCCN=C1NN=C(c2ccc(NC(C)=O)cc2)CS1	-19.1%	-17.8%	-1.5%	54.0	-20.2%	?
COc1ccc(-n2nnnc2SCC(=O)Nc2ccc3c(c2)OCCO3)cc1OC	-26.7%	-4.2%	?	0.0	9.2µM*	?
Cc1nnc(SCC(=O)N2N=C(c3ccc(Cl)cc3)CC2c2ccco2)[nH]c1=O (configuration not stated)	-6.0%	-19.6%	14.6µM*	?	?	?
O=C(NCc1ccco1)c1ccc2c(c1)N(Cc1ccc(F)cc1)C(=O)c1ccccc1S2(=O)=O	.	.	?	.	14.6µM*	.
CCN(CC)S(=O)(=O)c1ccc(-c2cn3ccccc3n2)cc1	-4.7%	-3.1%	?	-27.2	14.6µM*	.
COc1ccc(NC(=O)CN(c2ccc(OC)c(Cl)c2)S(=O)(=O)c2ccccc2)c(OC)c1	-12.9%	-3.7%	?	38.9	23.1µM*	-20.0%
Cc1ccc2c(=O)cc(C(=O)Nc3sc4c(c3C(=O)NCc3ccco3)CCCC4)oc2c1C	.	.	4.6%	.	4.6%	.
O=C(NCC1CCCN1S(=O)(=O)c1cccs1)c1cccc(F)c1 (configuration not stated)	-0.9%	-3.0%	16.4µM*	2.5	18.4µM*	4.4%
CC(C)CC1=NN(C(=O)c2ccncc2)C(O)(C(F)(F)F)C1 (configuration not stated)	-14.1%	-2.4%	2.91µM*	-10.7	3.26µM*	?
COc1ccc(CC(=O)Nc2cccc(-c3nnc(-c4ccc(C)cc4)o3)c2)cc1OC	?	?	6.51µM*	-99.4*	5.17µM*	11.6µM*
COC(=O)CSc1ncnc2c1sc1nc(-c3ccco3)c3c(c12)CC(C)(C)OC3	.	.	.	.	.	11.4%
O=S1(=O)C[C@H](N2CCC(Cc3ccccc3)CC2)[C@@H](COCc2ccccc2)N1	-2.6%	-5.9%	?	32.2	?	.
CCN1C(=O)c2ccccc2S(=O)c2ccc(C(=O)N3CCCC3)cc21 (configuration not stated)	11.7%	-7.2%	-10.2%	-10.7	?	23.0%
CCCN(CCC)c1cc(Cl)nc(N)n1	3.0%	-4.8%	0.5%	17.4	-14.5%	-13.6%
COc1ccc(NC(=O)Cn2cc(S(=O)(=O)Cc3ccccc3)c3ccccc32)c(OC)c1	-19.1%	0.3%	4.5%	15.8	4.7%	14.6µM*
CCOc1ccc(CCNC(=O)COC(=O)CNS(=O)(=O)c2ccc(NC(C)=O)cc2)cc1OCC	0.3%	0.4%	-5.9%	-11.5	3.5%	9.4%
N#CC1=C(N)Oc2cc3ccccc3cc2C1c1cccs1 (configuration not stated)	?	?	11.2µM*	0.0	11.2µM*	-16.0%
C=C1CCC[C@]2(C)C[C@H]3OC(=O)C(CNC(CC)CO)[C@H]3CC12 (some centres not stated)	?	20.6µM*	?	-97.7*	18.4µM*	26.7%
SMILES	HT1080NT lethal	HT1080 IDH1KD tx	DT40 TDP1 CPT	IL-1B inflam inh	DT40 TDP1 no CPT	ELG1 repair inh
N#CC1(C#N)C(c2ccccc2)OC23CCCCC2C1(C#N)C(=N)O3 (configuration not stated)	2.8%	0.1%	-1.4%	-7.9	-15.5%	?
CC1CCCC(=NNc2ccc3ccccc3n2)C1 (configuration not stated)	-2.8%	-1.0%	-5.3%	30.0	?	.
COc1ccc(Br)cc1C(=O)Nc1ccccc1N1CCCC1	?	-3.9%	?	-2.2	?	.
O=C(NCCCN1CCCCCC1)C(c1ccccc1)C1CCCCC1 (configuration not stated)	.	.	?	.	16.4µM*	.
COc1ccc(/C=N/Nc2cc(C)nc3c(C)cccc23)cc1	?	?	?	?	20.6µM*	3.6%
Cc1cccc(NC(=O)C2c3ccccc3Oc3ccccc32)n1	-23.9%	-31.4%	14.6µM*	-11.2	?	5.4%
CN(CC(=O)Nc1cccc(F)c1)C(=O)CSc1ccccc1	-10.1%	-9.0%	-9.8%	-1.8	?	-0.8%
CCn1c(SCc2ccccc2)nc2ccccc2c1=O	-0.3%	-1.8%	-5.6%	49.6	-22.2%	.
C=CCC[C@@H](Cc1ccc(F)cc1)C(=O)OC[C@@H](Cc1c[nH]c2ccccc12)NC(=O)[C@@H](CC=C)CC(=O)N(CCO)Cc1ccccc1	?	?	?	-19.1	23.1µM*	?
COc1ccc(C2=NN(C(=O)CN3CCCCC3)C(c3ccc(C)cc3)C2)cc1 (configuration not stated)	-0.1%	-16.9%	?	-87.0*	?	-7.2%
O=C(OCC(=O)N1CCCC1)c1cc(Cl)ccc1Cl	20.7%	5.9%	-1.9%	2.4	-5.7%	?
Cc1c(Cl)c(=O)oc2cc(OCC(=O)N3CCCC(C)C3)ccc12 (configuration not stated)	0.0%	-12.3%	?	-10.5	?	?
CCOc1ccc(-c2c(C)sc3nc[nH]c(=O)c23)cc1	-2.1%	-5.0%	?	20.6	16.4µM*	-26.9%
CCOC(=O)c1c(NC(=O)C2CCN(S(=O)(=O)c3cccs3)CC2)sc(C)c1C	-6.3%	-4.6%	?	-3.1	?	-28.7%
CCOc1ccc(C(=O)Nc2ccc3oc(-c4ccncc4)nc3c2)cc1	.	.	-20.8%	.	-29.5%	.
